Experimental data as given in PubChem BioAssay AID1159580 (chemical genetic matrix, 2015).
About 2,000 (36%) of roughly 5,500 compounds were called active. Inconclusive results (about 18%) are left out. Some of the results follow. Values without a mark were called inactive. Rule as the data show it: active = normalized growth mostly below about 0.91 (no sharp cut-off); inconclusive = no clear call, values can overlap the other calls; inactive = mostly above about 0.92.

Assay: chemical genetic growth profiling, strain panel (AID 1159580);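 also: tested at 20 µM; growth read once vehicle control cultures reached saturation at 30 °C; 1 = growth at the plate median or of vehicle wells; lower values mean less growth of the strain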
Conditions: growth OD

CC(=O)c1cc2c(cc1O)OC(C)(C)C=C2
normalized growth (S. cerevisiae deletion strains, locus YAL013W, strain DEP1, stronger effect = lower value): 0.991
normalized growth (S. cerevisiae deletion strains, locus YBR021W, strain FUR4, stronger effect = lower value): 1.01
normalized growth (S. cerevisiae deletion strains, locus YBR229C, strain ROT2, stronger effect = lower value): 0.983
normalized growth (S. cerevisiae deletion strains, locus YCL029C, strain bik1, stronger effect = lower value): 0.993
normalized growth (S. cerevisiae deletion strains, locus YDL035C, strain GPR1, stronger effect = lower value): 1
normalized growth (S. cerevisiae deletion strains, locus YDL074C, strain BRE1, stronger effect = lower value): 0.974
normalized growth (S. cerevisiae deletion strains, locus YDL101C, strain DUN1, stronger effect = lower value): 0.999
normalized growth (S. cerevisiae deletion strains, locus YDL134C, strain PPH21, stronger effect = lower value): 1.01
normalized growth (S. cerevisiae deletion strains, locus YDL185W, strain tfp1, stronger effect = lower value): 0.993
normalized growth (S. cerevisiae deletion strains, locus YDL192W, strain arf1, stronger effect = lower value): 0.976
normalized growth (S. cerevisiae deletion strains, locus YDR101C, strain arx1, stronger effect = lower value): 0.891 (active)
normalized growth (S. cerevisiae deletion strains, locus YDR162C, strain NBP2, stronger effect = lower value): 1
normalized growth (S. cerevisiae deletion strains, locus YDR318W, strain mcm21, stronger effect = lower value): 0.999
normalized growth (S. cerevisiae deletion strains, locus YDR388W, stronger effect = lower value): 0.992
normalized growth (S. cerevisiae deletion strains, locus YDR502C, strain sam2, stronger effect = lower value): 1
normalized growth (S. cerevisiae deletion strains, locus YER110C, stronger effect = lower value): 0.979
normalized growth (S. cerevisiae deletion strains, locus YER155C, strain BEM2, stronger effect = lower value): 0.975
normalized growth (S. cerevisiae deletion strains, locus YER167W, strain BCK2, stronger effect = lower value): 0.96
normalized growth (S. cerevisiae deletion strains, locus YGL078C, strain dbp3, stronger effect = lower value): 1.03
normalized growth (S. cerevisiae deletion strains, locus YGL086W, strain mad1, stronger effect = lower value): 0.972
normalized growth (S. cerevisiae deletion strains, locus YGL248W, strain PDE1, stronger effect = lower value): 0.997
normalized growth (S. cerevisiae deletion strains, locus YGR078C, strain PAC10, stronger effect = lower value): 1.01
normalized growth (S. cerevisiae deletion strains, locus YGR135W, strain pre9, stronger effect = lower value): 1.02
normalized growth (S. cerevisiae deletion strains, locus YGR252W, strain gcn5, stronger effect = lower value): 1.07
normalized growth (S. cerevisiae deletion strains, locus YHR079C, strain IRE1 (second series), stronger effect = lower value): 0.988
normalized growth (S. cerevisiae deletion strains, locus YHR094C, strain hxt1, stronger effect = lower value): 0.983
normalized growth (S. cerevisiae deletion strains, locus YHR129C, strain ARP1, stronger effect = lower value): 0.991
normalized growth (S. cerevisiae deletion strains, locus YHR200W, strain rpn10, stronger effect = lower value): 0.97
normalized growth (S. cerevisiae deletion strains, locus YIL066C, strain RNR3, stronger effect = lower value): 0.979
normalized growth (S. cerevisiae deletion strains, locus YIL073C, strain SPO22, stronger effect = lower value): 1.03
normalized growth (S. cerevisiae deletion strains, locus YIL125W, strain kgd1, stronger effect = lower value): 0.974
normalized growth (S. cerevisiae deletion strains, locus YIR030C, strain dcg1, stronger effect = lower value): 0.982
normalized growth (S. cerevisiae deletion strains, locus YJL095W, strain BCK1, stronger effect = lower value): 1.02
normalized growth (S. cerevisiae deletion strains, locus YJL134W, strain LCB3, stronger effect = lower value): 0.98
normalized growth (S. cerevisiae deletion strains, locus YJL168C, strain set2, stronger effect = lower value): 0.991
normalized growth (S. cerevisiae deletion strains, locus YJL187C, strain SWE1 (second series), stronger effect = lower value): 1.03
normalized growth (S. cerevisiae deletion strains, locus YJR043C, strain POL32, stronger effect = lower value): 0.935
normalized growth (S. cerevisiae deletion strains, locus YKL009W, strain mrt4, stronger effect = lower value): 1.01
normalized growth (S. cerevisiae deletion strains, locus YKL068W, stronger effect = lower value): 0.973
normalized growth (S. cerevisiae deletion strains, locus YKL085W, strain MDH1 (second series), stronger effect = lower value): 0.976
normalized growth (S. cerevisiae deletion strains, locus YKL085W, strain MDH1, stronger effect = lower value): 0.976
normalized growth (S. cerevisiae deletion strains, locus YKL190W, strain CNB1, stronger effect = lower value): 0.991
normalized growth (S. cerevisiae deletion strains, locus YKR001C, strain vps1, stronger effect = lower value): 0.968
normalized growth (S. cerevisiae deletion strains, locus YLR039C, strain RIC1, stronger effect = lower value): 0.952
normalized growth (S. cerevisiae deletion strains, locus YLR058C, strain SHM2, stronger effect = lower value): 0.999
normalized growth (S. cerevisiae deletion strains, locus YLR102C, strain apc9, stronger effect = lower value): 0.981
normalized growth (S. cerevisiae deletion strains, locus YLR268W, strain sec22, stronger effect = lower value): 0.99
normalized growth (S. cerevisiae deletion strains, locus YLR330W, strain CHS5, stronger effect = lower value): 0.983
normalized growth (S. cerevisiae deletion strains, locus YLR371W, strain rom2, stronger effect = lower value): 0.808 (active)
normalized growth (S. cerevisiae deletion strains, locus YLR418C, strain cdc73, stronger effect = lower value): 0.964
normalized growth (S. cerevisiae deletion strains, locus YML016C, strain PPZ1, stronger effect = lower value): 0.938
normalized growth (S. cerevisiae deletion strains, locus YML032C, strain rad52, stronger effect = lower value): 0.993
normalized growth (S. cerevisiae deletion strains, locus YML124C, strain tub3, stronger effect = lower value): 0.965
normalized growth (S. cerevisiae deletion strains, locus YMR078C, strain ctf18, stronger effect = lower value): 0.956
normalized growth (S. cerevisiae deletion strains, locus YMR223W, strain ubp8, stronger effect = lower value): 1.01
normalized growth (S. cerevisiae deletion strains, locus YMR307W, strain GAS1, stronger effect = lower value): 1.15
normalized growth (S. cerevisiae deletion strains, locus YNL067W, strain RPL9B, stronger effect = lower value): 1.01
normalized growth (S. cerevisiae deletion strains, locus YNL233W, strain BNI4, stronger effect = lower value): 0.991
normalized growth (S. cerevisiae deletion strains, locus YNL250W, strain rad50, stronger effect = lower value): 0.997
normalized growth (S. cerevisiae deletion strains, locus YNL271C, strain bni1, stronger effect = lower value): 0.977
normalized growth (S. cerevisiae deletion strains, locus YNL298W, strain CLA4, stronger effect = lower value): 1.01
normalized growth (S. cerevisiae deletion strains, locus YNL307C, strain MCK1, stronger effect = lower value): 0.975
normalized growth (S. cerevisiae deletion strains, locus YNR052C, strain pop2, stronger effect = lower value): 1.06
normalized growth (S. cerevisiae deletion strains, locus YOL012C, strain htz1): 0.862
normalized growth (S. cerevisiae deletion strains, locus YOL147C, strain pex11, stronger effect = lower value): 0.96
normalized growth (S. cerevisiae deletion strains, locus YOR061W, strain CKA2, stronger effect = lower value): 0.982
normalized growth (S. cerevisiae deletion strains, locus YOR069W, strain VPS5, stronger effect = lower value): 0.989
normalized growth (S. cerevisiae deletion strains, locus YOR136W, strain idh2, stronger effect = lower value): 1.01
normalized growth (S. cerevisiae deletion strains, locus YOR144C, strain elg1, stronger effect = lower value): 0.984
normalized growth (S. cerevisiae deletion strains, locus YOR184W, strain ser1, stronger effect = lower value): 0.901
normalized growth (S. cerevisiae deletion strains, locus YOR316C, strain cot1, stronger effect = lower value): 0.985
normalized growth (S. cerevisiae deletion strains, locus YPR119W, strain clb2, stronger effect = lower value): 0.982
normalized growth (S. cerevisiae deletion strains, locus YPR141C, strain kar3, stronger effect = lower value): 0.962
normalized growth (S. cerevisiae deletion strains, locus YPR163C, strain tif3, stronger effect = lower value): 0.993
normalized growth (S. cerevisiae deletion strains, locus YPR167C, strain met16, stronger effect = lower value): 0.993
normalized growth (S. cerevisiae deletion strains, strain wtn01, stronger effect = lower value): 0.947
normalized growth (S. cerevisiae strains, strain wild type, stronger effect = lower value): 0.983
